# Test results as given in PubChem BioAssay AID1159580 (chemical genetic matrix, 2015).
# Where “and” joins values, the source holds several entries; their conditions need not be identical. Equal entries are not always repeated. Screen size: about 5,500 compounds; about 2,000 (36%) were called active. Another 18% or so got no clear call; they are omitted. This is one part of the list. Unmarked numbers belong to inactive results. Rule as the data show it: active = normalized growth mostly below about 0.91 (no sharp cut-off); inconclusive = no clear call, values can overlap the other calls; inactive = mostly above about 0.92.
# Assay: chemical genetic growth profiling, strain panel (AID 1159580);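 also: tested at 20 µM; growth read once vehicle control cultures reached saturation at 30 °C; 1 = growth at the plate median or of vehicle wells; lower values mean less growth of the strain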
# Settings: S. cerevisiae deletion strains, growth OD
smiles,measurement,setting,value
C[C@H]1C(=O)CCC2[C@]3(C)CC[C@@]4(C)C5CC(C)(C)CC[C@]5(C)CC[C@]4(C)C3CC[C@@]21C (stereo partly specified),normalized growth,"locus YAL021C, strain ccr4, hits give low values",0.979
same,normalized growth,"locus YAL026C, strain drs2, hits give low values",1.02
same,normalized growth,"locus YAL030W, strain snc1, hits give low values",1
same,normalized growth,"locus YBL061C, strain skt5, hits give low values",1
same,normalized growth,"locus YBR009C, strain hhf1, hits give low values",1.02
same,normalized growth,"locus YBR021W, strain FUR4, hits give low values",0.713 (active)
same,normalized growth,"locus YBR023C, strain chs3, hits give low values",1
same,normalized growth,"locus YBR171W, strain sec66, hits give low values",1
same,normalized growth,"locus YBR229C, strain ROT2, hits give low values",1.02
same,normalized growth,"locus YBR231C, strain swc5, hits give low values",0.997
same,normalized growth,"locus YBR279W, strain paf1, hits give low values",1.01
same,normalized growth,"locus YCL011C, strain gbp2, hits give low values",1.01
same,normalized growth,"locus YCL016C, strain dcc1, hits give low values",1
same,normalized growth,"locus YCL029C, strain bik1, hits give low values",0.968
same,normalized growth,"locus YCL061C, strain MRC1, hits give low values",1.01
same,normalized growth,"locus YCL069W, strain vba3, hits give low values",1.01
same,normalized growth,"locus YCR088W, strain abp1, hits give low values",1.01
same,normalized growth,"locus YDL005C, strain med2, hits give low values",0.995
same,normalized growth,"locus YDL035C, strain GPR1, hits give low values",0.983
same,normalized growth,"locus YDL040C, strain nat1, hits give low values",1.01
same,normalized growth,"locus YDL074C, strain BRE1, hits give low values",0.955
same,normalized growth,"locus YDL101C, strain DUN1, hits give low values",1.02
same,normalized growth,"locus YDL134C, strain PPH21, hits give low values",0.97
same,normalized growth,"locus YDL185W, strain tfp1, hits give low values",1.02
same,normalized growth,"locus YDL192W, strain arf1, hits give low values",0.901 (active)
same,normalized growth,"locus YDR001C, strain nth1, hits give low values",1
same,normalized growth,"locus YDR069C, strain doa4, hits give low values",0.992
same,normalized growth,"locus YDR101C, strain arx1, hits give low values",0.981
same,normalized growth,"locus YDR137W, strain rgp1, hits give low values",0.987
same,normalized growth,"locus YDR159W, strain sac3, hits give low values",0.981
same,normalized growth,"locus YDR162C, strain NBP2, hits give low values",0.857
same,normalized growth,"locus YDR195W, strain ref2",0.966
same,normalized growth,"locus YDR297W, strain sur2, hits give low values",0.996
same,normalized growth,"locus YDR318W, strain mcm21, hits give low values",0.991
same,normalized growth,"locus YDR334W, strain swr1, hits give low values",1
same,normalized growth,"locus YDR335W, strain msn5, hits give low values",1.02
same,normalized growth,"locus YDR388W, hits give low values",1
same,normalized growth,"locus YDR392W, strain spt3, hits give low values",0.934
same,normalized growth,"locus YDR502C, strain sam2, hits give low values",0.97
same,normalized growth,"locus YEL003W, strain gim4, hits give low values",1.01
same,normalized growth,"locus YEL037C, strain rad23, hits give low values",0.999
same,normalized growth,"locus YEL061C, strain CIN8 (second series), hits give low values",1.01
same,normalized growth,"locus YEL061C, strain CIN8, hits give low values",1.02
same,normalized growth,"locus YER015W, strain faa2, hits give low values",1.01
same,normalized growth,"locus YER016W, strain bim1, hits give low values",0.994
same,normalized growth,"locus YER110C, hits give low values",1.01
same,normalized growth,"locus YER111C, strain swi4, hits give low values",0.998
same,normalized growth,"locus YER155C, strain BEM2 (second series), hits give low values",0.995
same,normalized growth,"locus YER155C, strain BEM2, hits give low values",1.03
same,normalized growth,"locus YER167W, strain BCK2, hits give low values",0.98
same,normalized growth,"locus YFR010W, strain ubp6, hits give low values",1.01
same,normalized growth,"locus YGL078C, strain dbp3, hits give low values",1.04
same,normalized growth,"locus YGL086W, strain mad1, hits give low values",0.974
same,normalized growth,"locus YGL167C, strain pmr1, hits give low values",1
same,normalized growth,"locus YGL173C, strain kem1, hits give low values",1.01
same,normalized growth,"locus YGL227W, strain vid30, hits give low values",1
same,normalized growth,"locus YGL240W, strain doc1, hits give low values",0.978
same,normalized growth,"locus YGL248W, strain PDE1, hits give low values",0.978
same,normalized growth,"locus YGL253W, strain hxk2, hits give low values",1.03
same,normalized growth,"locus YGR135W, strain pre9, hits give low values",1.01
same,normalized growth,"locus YGR252W, strain gcn5, hits give low values",0.902
same,normalized growth,"locus YHR013C, strain ard1, hits give low values",1.01
same,normalized growth,"locus YHR027C, strain rpn1, hits give low values",1.01
same,normalized growth,"locus YHR030C, strain SLT2, hits give low values",1.04
same,normalized growth,"locus YHR079C, strain IRE1 (second series), hits give low values",1.02
same,normalized growth,"locus YHR079C, strain IRE1, hits give low values",1.04
same,normalized growth,"locus YHR094C, strain hxt1, hits give low values",1.01
same,normalized growth,"locus YHR129C, strain ARP1, hits give low values",1
same,normalized growth,"locus YHR142W, strain chs7, hits give low values",1.03
same,normalized growth,"locus YHR200W, strain rpn10, hits give low values",0.951
same,normalized growth,"locus YIL066C, strain RNR3, hits give low values",0.969
same,normalized growth,"locus YIL073C, strain SPO22, hits give low values",1.02
same,normalized growth,"locus YIL125W, strain kgd1, hits give low values",1
same,normalized growth,"locus YIR030C, strain dcg1, hits give low values",1.02
same,normalized growth,"locus YJL092W, strain hpr5, hits give low values",1.01
same,normalized growth,"locus YJL095W, strain BCK1 (second series), hits give low values",0.999
same,normalized growth,"locus YJL095W, strain BCK1, hits give low values",0.936 and 1.01
same,normalized growth,"locus YJL115W, strain asf1, hits give low values",1
same,normalized growth,"locus YJL129C, strain trk1, hits give low values",1.01
same,normalized growth,"locus YJL134W, strain LCB3, hits give low values",1.03
same,normalized growth,"locus YJL154C, strain vps35, hits give low values",1
same,normalized growth,"locus YJL164C, strain tpk1, hits give low values",1.01
same,normalized growth,"locus YJL166W, strain qcr8, hits give low values",1
same,normalized growth,"locus YJL168C, strain set2, hits give low values",1.02
same,normalized growth,"locus YJL187C, strain SWE1 (second series), hits give low values",0.995
same,normalized growth,"locus YJL187C, strain SWE1, hits give low values",1
